Cl transport mod = modulators of human KCC2 chloride dependent transport; AID 1456; actives 2.2% (n = 190,000); Q9H2X9; KCC2 cells, thallium flux FluoZin-2 fluorescence; B-score of Tl+ flux slope (higher = more flux/activation; lower = inhibition) at 10 µM;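 active means thallium flux slope and its plate-corrected score both differing from the plate sample mean at a set confidence after two filtering rounds, in either direction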;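 further: slope of fluorescence scaled to starting intensity during 10 to 20 s after thallium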
Calpain2 inh = calpain II (pig) inhibition. purified calpain II, fluorogenic peptide substrate, 30 min. inhibition, % at 16 µM. actives 0.37% (n = 220,000);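 active means inhibition above about 50%, limit read from the data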
L major viab = inhibitors of Leishmania major promastigote growth | Leishmania major promastigotes, resazurin fluorescence viability | inhibition, % at 10 µM | actives 9% (n = 200,000); in the data active means inhibition above about 50%;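 further: promastigotes grown with compound for 44 hours at 28 °C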
WT yeast gro inh = growth inhibition of WT yeast, mitochondrial fusion screen. mitochondrial fusion phenotypic screen, WT strain. inhibition, % at 10 µM. AID 1362. actives 2.1% (n = 190,000); in the data active means inhibition above about 58%; tested in S. cerevisiae
ROMK primary = modulates human ROMK potassium channel activity | P48048 | Tet-inducible ROMK, thallium flux fluorescence; actives lie on both sides | B-score at 10 µM | AID 1918 | actives 2% (n = 130,000);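 active means signal ratio slope over the read window, or its plate-corrected B-score, at least 3 SD from the plate mean, either direction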;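 further: B-score of the F/F0 ratio slope over 7 to 12 s after thallium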
Target sequence (P48048 whole entry, looked up): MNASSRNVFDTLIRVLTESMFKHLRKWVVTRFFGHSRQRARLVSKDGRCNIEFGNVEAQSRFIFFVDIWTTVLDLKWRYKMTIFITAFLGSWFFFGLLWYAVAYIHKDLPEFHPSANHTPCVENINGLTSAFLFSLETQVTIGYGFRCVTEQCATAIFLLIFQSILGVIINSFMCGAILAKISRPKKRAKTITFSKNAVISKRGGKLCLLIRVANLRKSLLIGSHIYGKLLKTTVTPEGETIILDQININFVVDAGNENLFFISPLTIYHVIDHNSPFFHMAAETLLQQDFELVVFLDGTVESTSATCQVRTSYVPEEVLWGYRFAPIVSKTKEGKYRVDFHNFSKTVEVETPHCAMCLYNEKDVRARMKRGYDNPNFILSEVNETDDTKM
The depositor's hits bear a star; i = inactive; x = no result given. This is a sample that favours compounds with a hit; in the whole collection about 12% have one here.

SMILES	Cl transport mod	Calpain2 inh	L major viab	WT yeast gro inh	ROMK primary
Oc1cccc(C(O)CNCc2ccc(OCc3ccc(Cl)cc3Cl)cc2)c1 (stereo not drawn)	-0.248	9.8	97.0*	87.7*	-0.00635
C/C(=N\NC(=O)CCc1c[nH]c2ccccc12)c1ccc([N+](=O)[O-])cc1	-1.16	1.7	61.0*	-6.8	x
Cc1ccc(CNCc2cccnc2)cc1	-0.13	1.2	92.7*	-20.0	x
Nc1ccccc1C(=O)/C=C/c1ccc2c(c1)OCO2	-0.0288	8.2	58.0*	16.4	0.502
COCCCNC(=O)CN(c1cccc(Cl)c1)S(C)(=O)=O	0.683	-10.0	-7.5	-21.9	x
COCc1[nH]nc2c1C(c1sccc1C)C(C#N)=C(N)O2 (stereo not drawn)	x	-35.6	72.2*	-35.8	-3.49*
CCC(C)NC(=O)CSc1n[nH]c(-c2cc(Cl)ccc2OC)n1 (stereo not drawn)	0.178	-13.0	-2.3	-3.4	0.186
COc1cccc(C2=CC(c3ccccc3)n3nnnc3N2)c1 (stereo not drawn)	-1.48	62.6*	44.5	68.1*	1.25
COc1cccc(NC(=O)CC2SC(=Nc3ccccc3)NC2=O)c1 (stereo not drawn)	x	45.4	5.7	-11.5	-0.853
C=CCn1c(CCNC(=O)c2ccc(Cl)c(Cl)c2)nnc1SCCOc1ccc(OC)cc1	-1.25	21.9	6.4	34.7	x
Cc1ccc(CN2CCN(Cc3ccc(-n4cccn4)cc3C)CC2CCO)cc1 (stereo not drawn)	-1.22	20.7	21.0	-4.3	-1.11
N/C(Cc1ccccc1)=N\OC(=O)c1cccc2ccccc12	x	28.3	96.6*	81.2*	-1.45
COc1c(C)cc(C(=O)C2CCCN(C(=O)c3snnc3C)C2)cc1C (stereo not drawn)	0.919	-5.3	2.7	29.8	0.411
CCCCN=C(C)c1c(O)c2ccccc2oc1=O	0.168	73.2*	4.8	16.7	-1.31
COC(=O)Cn1nnc(N2CCOCC2)n1	0.526	-15.0	x	x	x
S=C(Nc1ccc(Cl)c(Cl)c1)NC1CCN(Cc2ccccc2)CC1	-2.1	30.6	94.5*	73.7*	x
Cc1nc(C)c(C(=O)N/N=C/c2cc(Br)ccc2O)s1	0.585	-10.5	x	x	x
C/C(=C\c1ccccc1)C(=O)N1CCN(c2cccc(C(F)(F)F)c2)CC1	-1.12	17.2	55.0*	47.1	0.00251
Brc1cccc(C2CC(c3ccccc3)n3nnnc3N2)c1 (stereo not drawn)	x	15.6	8.4	-1.5	-0.987
CC(O)CC(C(=O)NNc1ccccc1)C(=O)NNc1ccccc1 (stereo not drawn)	-0.0168	-18.0	62.8*	53.1	0.69
CCn1c2ccc(/C(C)=N\O)cc2c2cc(/C(C)=N\O)ccc21	0.0752	-9.8	54.0*	-2.9	x
COc1ccc(C(NC(=O)C2CCCCC2)c2c(O)ccc3ccccc23)cc1 (stereo not drawn)	0.0331	-12.7	99.8*	20.1	0.425
Cc1cccc2sc(NC(=O)C3CCN(S(=O)(=O)c4cc([N+](=O)[O-])ccc4Cl)CC3)nc12	-0.285	-64.4	90.3*	-4.8	x
COc1cccc(/C=N/NC(=O)c2[nH]c(C)c(C(=O)N/N=C/c3cccc(OC)c3O)c2C)c1O	-1.48	-54.8	91.3*	-3.2	1.36
CC(C)N1CCC(N2CCN(Cc3cnc(-c4ccccc4)s3)CC2CCO)CC1 (stereo not drawn)	x	-13.6	6.4	15.5	-0.0572
SMILES	Cl transport mod	Calpain2 inh	L major viab	WT yeast gro inh	ROMK primary
Cc1cc2c(cc1C)C(c1cccc([N+](=O)[O-])c1)CC(=O)N2 (stereo not drawn)	0.159	-2.7	52.6*	15.5	x
O=C(COc1ccccc1)Nc1nnc(-c2ccccc2)o1	1.13	1.0	-6.8	26.8	x
CCCCN(CCCC)C(=S)NC(=O)c1ccccc1Cl	64.8*	9.6	0.1	63.9*	2.75*
CN(Cc1cc2ccccc2[nH]c1=O)S(C)(=O)=O	1.01	8.9	-4.6	14.2	x
Cc1ccc(CNS(=O)(=O)c2ccccc2[N+](=O)[O-])cc1	-0.201	37.2	-5.8	-7.4	0.216
O=[N+]([O-])c1cccc(C2NCC(c3ccccc3Cl)c3c2[nH]c2ccccc32)c1 (stereo not drawn)	x	-81.7	37.9	70.0*	0.115
Nc1nc2sc3c(c2c(=O)s1)CCCC3	-0.0505	18.6	16.5	35.3	-1.12
Cc1ccc(NC(=O)c2ccc3ccccc3n2)cc1S(=O)(=O)N1CCOCC1	-0.94	17.0	-9.0	2.7	0.544
COc1ccc(-c2ccc(C3C(C#N)=C(N)Oc4n[nH]c(C)c43)o2)cc1 (stereo not drawn)	-0.0957	-4.5	71.2*	1.2	x
O=C(NCCCn1ccnc1)Nc1ccc(Cl)c(Cl)c1	1.46	-35.4	95.5*	27.4	x
CCn1cc([N+](=O)[O-])c(C(=O)N2N=C(c3ccc4ccccc4c3)CC2c2ccccc2O)n1 (stereo not drawn)	-0.189	-52.6	30.9	10.4	-0.064
Cc1cc(C)c2sc(N(CCCN(C)C)C(=O)CN3C(=O)c4ccccc4C3=O)nc2c1	0.286	-42.8	41.3	38.4	0.309
CCOC(=O)c1c(C)[nH]c(C)c1C(=O)COC(=O)/C=C/c1ccc(Cl)cc1	-2.09	-2.0	4.3	73.6*	0.247
COc1ccc(N(C(=O)c2ccn[nH]2)C(C(=O)NC(C)(C)C)c2ccc(F)cc2)cc1 (stereo not drawn)	0.0059	-18.6	80.5*	-26.4	0.0906
CCN(CC)C(=O)CSc1nc2c(sc(=S)n2-c2ccccc2)c(=O)n1Cc1ccco1	-1.81	0.9	39.0	-25.2	-0.286
CSC1=NC2(CC(c3ccccc3)Oc3cc(O)ccc32)CC(C)(C)N1 (stereo not drawn)	-0.657	-13.5	4.0	-1.2	-3.98*
Cc1ccc(SCCOCCN2CC(C)OC(C)C2)cc1 (stereo not drawn)	-1.43	5.3	x	x	x
c1ccc2c(N3CCCCC3)nc(N3CCOCC3)nc2c1	-0.841	-22.3	16.9	3.1	-0.82
CCN(CC)C(=O)Cn1cc(C(=O)C2CC2)c2ccccc21	0.798	-21.7	0.1	2.5	-0.345
COCc1[nH]nc2c1C(c1ccsc1)C(C#N)=C(N)O2 (stereo not drawn)	-1.3	-13.3	13.9	-5.1	-1.37
C/C(Cn1nc([N+](=O)[O-])cc1C)=N\NC(=O)COc1ccccc1[N+](=O)[O-]	1.19	2.5	19.4	-0.1	0.0626
COc1ccc(C(=O)NNC(=O)C(NC(=O)c2ccccc2NC(=O)c2ccco2)C(C)C)cc1 (stereo not drawn)	1.07	16.7	66.9*	8.0	x
O=C(N/N=C/c1c[nH]c2ccccc12)C1CC1c1ccccc1 (stereo not drawn)	-1.91	-9.5	-2.0	12.3	x
COc1ccc(C(=O)C2CCCN(C3Cc4ccccc4C3)C2)c(OC)c1 (stereo not drawn)	-0.454	-49.0	94.5*	15.7	x
CCN(CC)S(=O)(=O)c1cccc(NC(=O)Nc2cccc(C(F)(F)F)c2)c1	-0.104	40.3	100.5*	18.8	-0.273
